Shown are actives, neighbours in structure and some others; about 7.9% of the full set was active somewhere.
KB-3-1 cytotox: qHTS assay for MDR1-selective chemotherapeutics: Primary screen using the parental adenocarcinoma cell KB-3-1. KB-3-1 viability, CellTiter-Glo ATP luminescence, 72 h. Potency, µM (titrated, usually from 46.1 µM), usual class: cytotoxic. 400,000 tested, 1.4% active; note: % is set by controls: 0 for no effect and ±100 for the full control effect; nearly all actives have a fitted effect of over 60% in size
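Parental KB-3-1 adenocarcinoma cells in phenol-red-free DMEM with 10% FBS were pin-treated with compounds at several concentrations, incubated 72 h at 37 °C, and viability read by CellTiter-Glo luminescence; concentration-effect curves were fitted after normalization.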
HT1080-NT tox: qHTS for induction of synthetic lethality in tumor cells producing 2HG: qHTS for the HT-1080-NT fibrosarcoma cell line. HT-1080-NT fibrosarcoma viability, CellTiter-Glo ATP luminescence, 48 h. Potency, µM (doses to about 46.1 µM), for inactives: top-dose activity, negative = less viability, usual class: cytotoxic. 360,000 tested, 1.6% active;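 note: NT is the 2HG producing partner of a matched IDH1 knockdown line; 0% = DMSO-treated cells and -100% = media-only wells without cells; nearly all actives have a fitted effect of over 55% in size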
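A 48-hour cytotoxicity screen used HT-1080-NT cells plated 2 hours before compound delivery. ATP-based CellTiter-Glo luminescence measured viability, normalized to DMSO and no-cell controls.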
HT1080 IDH1KD tx: qHTS for induction of synthetic lethality in tumor cells producing 2HG: qHTS for the HT-1080-IDH1KD cell line | Potency, µM (doses to about 46.1 µM), for the others: at the highest dose activity, negative = toxicity, hits mostly cytotoxic | HT-1080 IDH1 knockdown viability, ATP luminescence, 48 h | 360,000 tested, 2% active;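 note: 0% = DMSO wells and -100% = cell-free medium wells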
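Luminescent ATP read-out (CellTiter-Glo, 10 min at room temperature) after 48 h compound exposure at 37 °C gave viability of IDH1-knockdown HT-1080 cells. Activity was normalised to DMSO and cell-free wells, then fitted as concentration-response curves.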
MCF10A rereplic: A quantitative high throughput screen for small molecules that induce DNA re-replication in MCF 10a normal breast cells; Potency, µM (top dose mostly 46.1 µM), for inactives: at the highest dose activity, positive = re-replication, most hits filed as activators; MCF 10A DNA re-replication, Hoechst nuclear intensity, 48 h; 350,000 tested, 2.9% active; note: % of control where 0% means no effect; nearly all actives have a fitted effect of over 50% in size
KB-V1 MDR tox: qHTS assay for MDR1-selective chemotherapeutics: Primary screen using the drug-selected MDR subline cells KB-V1; KB-V1 MDR cells viability, CellTiter-Glo, 72 h; Potency, µM (top dose mostly 46.1 µM), usual class: cytotoxic; 400,000 tested, 3.4% active; note: % is set by controls: 0 for no effect and ±100 for the full control effect; nearly all actives have a fitted effect of over 60% in size
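Luminescent ATP read-out (CellTiter-Glo, 10 min) measures survival of drug-selected KB-V1 MDR cells after 72 h, 37 degrees C compound exposure. Medium: phenol-red-free DMEM, 10% FBS. Values from fitted concentration-response curves.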
SW480 rereplic: A quantitative high throughput screen for small molecules that induce DNA re-replication in SW480 colon adenocarcinoma cells; 340,000 tested, 1.8% active; AID 624297, 2012; SW480 DNA re-replication, Hoechst DNA content imaging, 48 h; Potency, µM (titrated, usually from 46.1 µM), inactives show top-dose re-replication activation, usual class: activators; note: % of control where 0% means no effect; nearly all actives have a fitted effect of over 55% in size
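Per well, 250 cells were exposed to pinned compound for 48 hr. Nuclear DNA was visualised with Hoechst (40 min, 37 C) and total object intensity recorded by fluorescence scanning.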
An asterisk follows results filed as active; i = inactive; ? = inconclusive; · = no result shown; [ ] = dose if it differs, or a comment. Calls come from the whole dose curve; as a rule, active = well fitted curve in the direction sought with a large enough effect; inconclusive = small, poorly fitted or top-dose-only effect, or another doubt; inactive = no such curve, though single readings can be large; an effect the other way counts as inactive or inconclusive. Potency is the fitted concentration of half-maximal effect.

SMILES	KB-3-1 cytotox	HT1080-NT tox	HT1080 IDH1KD tx	MCF10A rereplic	KB-V1 MDR tox	SW480 rereplic
Cc1ccc(NC(=O)CN2CCc3ccccc3C2)cc1S(=O)(=O)N1CCOCC1	i	1.1%	1.2%	-5.4%	8.2µM*	8.3%
Cc1csc(SCC(=O)c2cc(C)n(Cc3cccs3)c2C)n1	?	-10.1%	?	22.5%	?	0.6%
COc1ccccc1NS(=O)(=O)c1cccc(NC(=O)c2ccc3ccccc3n2)c1	?	0.5%	2.4%	-32.7%	2.59µM*	-59.7%
CCn1c(=O)cc(OCC(=O)N(C)c2ccc(OC)cc2)c2ccccc21	i	·	·	·	i	·
O=C(Nc1ccccc1C(F)(F)F)C1CCCC1	i	12.4%	4.6%	0.0%	i	-4.8%
Cc1ccc(OCCCN2C(=O)C(=O)c3cc(C)ccc32)cc1	?	-9.1%	-11.0%	20.6µM*	i	23.1µM*
Cc1c(Cl)cccc1NC(=O)C(C)n1c(=O)cc(C)c2c(C)nn(-c3ccccc3)c21 (stereo not given)	i	·	·	·	?	·
O=C1CN(C(=O)c2cccc(Br)c2)C(c2ccccc2)c2cc(Cl)ccc2N1 (stereo not given)	i	·	·	·	?	·
CCNC(=O)[C@@H]1CCCN1C(=O)[C@H](CCCN=C(N)N)NC(=O)[C@H](CC(C)C)NC(=O)[C@@H](Cc1c[nH]c2ccccc12)NC(=O)[C@H](Cc1ccc(O)cc1)NC(=O)[C@H](CO)NC(=O)[C@H](Cc1c[nH]c2ccccc12)NC(=O)[C@H](Cc1cnc[nH]1)NC(=O)[C@@H]1CCC(=O)N1	·	·	·	29.9µM*	·	?
CCN(Cc1nc(-c2cccc(C)c2)no1)S(=O)(=O)c1ccc(C)cc1	i	·	·	·	i	·
COc1ccc(C(CCNCc2ccc(OC(C)C)cc2)C(C)C)cc1 (stereo not given)	i	?	?	-11.6%	14.6µM*	18.6%
CCn1cc(C2=NC(C)CO2)c2ccccc21 (stereo not given)	i	11.2µM*	10µM*	0.6%	i	3.9%
CCOc1cc(CNc2ccc(CNc3ncn[nH]3)cc2)ccc1OCc1ccccc1	23.1µM*	14.4%	-1.8%	21.4%	18.4µM*	-44.0%
COc1ccc(C2c3ccc(O)cc3Oc3ncn4nc(-c5ccco5)nc4c32)cc1OC (stereo not given)	i	?	18.4µM*	?	i	?
CCc1nn(CCCC(=O)N2CCN(c3cccc(OC)c3)CC2)c(=O)c2cc3occc3n12	i	·	·	·	i	·
O=C(Nc1cccnc1Cl)c1cc2c(s1)-c1ccccc1OC2	i	-7.6%	-16.3%	18.4µM*	i	133.7%
Cc1ccc(C(=O)C[n+]2ccc(Cc3ccccc3)cc2)cc1	4.61µM*	-16.0%	-26.3%	11.2%	i	-2.0%
Cc1ccc(C)c(S(=O)(=O)Nc2ccc(C(=O)NCC(c3ccco3)N(C)C)cc2)c1 (stereo not given)	i	4.3%	0.4%	0.7%	i	-6.8%
CCOC(=O)C1=C(C)NC(C)=C(C(=O)OCC)C1c1ccccc1C=CC(=O)OC(C)(C)C	·	·	·	?	·	29.9µM*
O=S(=O)(c1ccc(Br)cc1)N1CCn2cccc2C1c1ccc(Br)cc1 (stereo not given)	i	·	·	·	i	·
CCCc1cc(CN2CCOCC2)c(O)c(CN2CCOCC2)c1O	i	13.0%	?	14.6µM*	?	?
CCSc1oc(-c2ccco2)nc1S(=O)(=O)c1ccc(F)cc1	i	3.9%	3.6%	12.5%	16.4µM*	1.2%
Cc1ccc(-c2nn3c(C)nnc3s2)cc1NC(=O)c1ccc(-c2ccc(Cl)cc2Cl)o1	20.6µM*	?	?	7.31µM*	?	17.9%
CCN1C(=O)[C@H]2[C@H]3[C@H](O)[C@H](O)CC(=O)[C@@H]3CC[C@H]2C1=O	·	16.0%	-1.1%	·	·	·
